Laboratory results taken from PubChem BioAssay (NCI).
This is part of a sample that, as a whole, favours compounds with a hit. Of some 79,000 tested, about 15% had one in any assay. The source made the active and inactive calls. Cut-off read from the data, not from the text of the source: active = growth inhibition above about 70%; inactive = the rest.

Test: NCI Yeast Anticancer Drug Screen. Data for the rad50 strain (AID 155);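 note: 0% = growth of vehicle-only cultures of the same strain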
Conditions: S. cerevisiae rad50 strain growth inhibition; at 50.0 µM; active compounds read high
Outline: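 Compounds were tested on a yeast strain with an engineered DNA damage repair alteration; the reported value is growth inhibition normalised to vehicle treatment.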

**Q.** With `CCCCCC(C1SC(=S)NC1=O)C1SC(=S)NC1=O` (stereo unspecified) as the compound, how does the growth inhibition read?
**A.** 96.8% (active)

**Q.** With `CC(C)C1=CC2=CC(=O)C3C(C)(C)CCCC3(C)C2=C(O)C1=O` (stereo unspecified) as the compound, how does the growth inhibition read?
**A.** 87.8% (active)

**Q.** With `CCOC(=O)C[n+]1c(C)sc2ccccc21` as the compound, how does the growth inhibition read?
**A.** 78.4% (active)

**Q.** For `OCc1c(-c2cccc3ccccc23)sc(-c2cccc3ccccc23)c1CO`, which growth inhibition is on record?
**A.** 90% (active)

**Q.** With `CC1=C(C#N)C(=O)OC1(C)C(CC(=O)c1ccccc1)c1ccccc1` (stereo unspecified) as the compound, how does the growth inhibition read?
**A.** -5.3% (inactive)

**Q.** Which growth inhibition does the source give for `O=c1oc2c3ccc4ccccc4c3n(CCCN3CCCCC3)c2c2ccccc12` here?
**A.** 54.4% (inactive)

**Q.** Which growth inhibition does the source give for `Cc1cc(NC(=S)SCc2ccc(F)cc2)ccc1Br` here?
**A.** 90.7% (active)

**Q.** With `Cc1ccc(C2C(O)=C(c3ccccc3)Sc3ccc(C)cc32)cc1` (stereo unspecified) as the compound, how does the growth inhibition read?
**A.** 35.6% (inactive)

**Q.** Which growth inhibition does the source give for `COC(=O)/C=C1/OC(c2ccccc2)=CC1=O` here?
**A.** 87.5% (active)

**Q.** For `COc1ccccc1NC(=O)CC(=O)N1N=C(c2ccccc2)C(N=Nc2ccc(Cl)cc2)C1=O` (stereo unspecified), which growth inhibition is on record?
**A.** -5.1% (inactive)

**Q.** For `CC(=O)NC1=C(Nc2ccc(-c3ccc(NC4=C(NC(C)=O)C(=O)c5ccccc5C4=O)cc3)cc2)C(=O)c2ccccc2C1=O`, which growth inhibition is on record?
**A.** 99.2% (active)

**Q.** For `CCCCCCC(O)CCOC(C)=O` (stereo unspecified), which growth inhibition is on record?
**A.** -19.4% (inactive)

**Q.** For `CCn1nc(-c2ccccc2)c2c1N(C)c1ccccc1-n1c(-c3ccccc3)nnc1-2`, which growth inhibition is on record?
**A.** 98.7% (active)

**Q.** For `CC1(CCC(=O)O)c2ccc3ccccc3c2Oc2c1ccc1ccccc21`, which growth inhibition is on record?
**A.** 93.8% (active)

**Q.** With `CCN1/C(=C\c2cc(C)nc(-c3ccccc3)[n+]2C)C=Cc2ccccc21` as the compound, how does the growth inhibition read?
**A.** 98% (active)

**Q.** For `Cc1ccccc1N1C(=O)c2ccccc2C1=O`, which growth inhibition is on record?
**A.** 61.1% (inactive)
